The values that follow come from PubChem BioAssay AID624483 (NMMLSC, 2012).

The whole screen tested about 360,000 compounds, of which about 11,000 (3.1%) were called active. Not shown: some 2% with an inconclusive outcome. This excerpt belongs to a sample that is enriched for actives. A number with no mark means an inactive call. Cut-off read from the data, not from the text of the source: active = fluorescence intensity above about 16000; inconclusive = no clear call, values can overlap the other calls; inactive = below that.

The experiment is described as follows: counter-screen for toxin protease inhibitors: compound fluorescence, primary screen, artefact control for toxin protease inhibitor project, biochemical, multiplex microsphere, HTS (AID 624483). The following applies: compound autofluorescence counterscreen, microsphere flow cytometry; stronger effect = higher value.
As to `OCCc1ccc(NCCc2ccco2)cc1`, the fluorescence intensity is 6000. The value for `Cc1ccccc1C(=O)Nc1ccccc1NC(=O)c1ccccc1C` was 3760; that for `CC(C)(CCl)C(=O)Nc1ccc(Sc2ccc(F)cc2)cc1` was 20700 (active). As for `CC(=O)Nc1cc(-c2cccc(CO)c2)cn2c(-c3cccc(C(F)(F)F)c3)cnc12`, the figure is 3820; as for `O=C(COc1ccc(Cl)cc1Cl)N/N=C/c1ccccn1`, 5790. As for `O=C(COc1ccccc1F)Nc1nc(-c2ccccn2)cs1`, the fluorescence intensity was 3790.

Take `CC(C)Cn1cc(-c2cncc3nccn23)cn1`: the fluorescence intensity is 4100. For `CCCC(=O)N1CCC1(C)C(=O)Nc1ccc(-n2cncn2)cc1` (configuration not stated), the fluorescence intensity was 4100. For `NS(=O)(=O)c1ccc(NS(=O)(=O)/C=C/c2ccccc2)cc1`, the fluorescence intensity is 7650. Turning to `CC1=C(C(=O)N2CCOCC2)CC(CC(=O)NCC2CCCCC2)C(=O)N1Cc1ccc(F)cc1` (configuration not stated), the fluorescence intensity is 3780. `CN(Cc1ccccc1)C(=O)[C@@H]1CCCN1C(=O)[C@@H]1CCCN1C(=O)c1c(F)cccc1F`: the fluorescence intensity is 5720. As for `CC1(C)OC(=O)C2=C(C[C@@H](C3CC3)O[C@H]2CCc2cccc(Cl)c2)O1`, the figure is 6150; as for `Cc1cc(N2CCN(S(=O)(=O)c3ccc(C)c(C)c3)CC2)c2ccccc2n1`, 23300 (active). As for `C=C1C(=O)OC2C1CCC(C)=CCCC1(C)OC21` (configuration not stated), the figure is 6040. As to `Cc1c(Br)cc(C(=O)N2CCCCCC2)c(C)c1C`, the fluorescence intensity was 4200. Regarding `O=C(CN1CCOCC1)N1CCCc2c1c(=O)oc1ccc(OCc3ccccc3)cc21`, the fluorescence intensity is 22500 (active).

With `CCOC(=O)C1CCN(Cc2nnc(-c3cccc(Br)c3)o2)CC1`, the fluorescence intensity is 3660. For `COc1ccc(-n2ncc3c(N4CCc5ccccc54)ncnc32)cc1`, the fluorescence intensity was 22400 (active). Consider `Cc1cc(Br)cn2c(Cc3ccccc3C(F)(F)F)c(C3CCCCC3)nc12`, for which the fluorescence intensity is 4420. On to `CC1CCCN(S(=O)(=O)c2ccc(-c3ccc(=O)[nH]n3)o2)C1` (configuration not stated), for which the fluorescence intensity was 5950. As to `O=C1CCCC(O)=C1N=Nc1ccc2ncsc2c1`, the fluorescence intensity is 2580. For the compound `Cc1nc(C(F)(F)F)ccc1C(=O)N1CCC1(C)C(=O)NS(=O)(=O)c1ccccc1` (configuration not stated), the fluorescence intensity is 2950. Consider `Nn1c(SCC(=O)Nc2nccs2)nnc1-c1ccco1`, for which the fluorescence intensity was 6070.

Regarding `O=C(Nc1cccc2c1CCCC2)c1ccc(F)cc1`, the fluorescence intensity is 4040. With `O=C(Nc1cc(Br)ccc1F)c1nc[nH]c1C(=O)NCc1ccccc1`, the fluorescence intensity is 4670. As for `COc1ccc(C)c(Cn2c(-c3nonc3N)nc3ccccc32)c1`, the figure is 8560; as for `COC(=O)c1[nH]c2ccccc2c1NS(=O)(=O)c1ccc(OC)cc1OC`, 20900 (active); as for `O=C(Nc1ccc(S(=O)(=O)N2CCOCC2)cc1)c1ccc2ncsc2c1`, 4800. With `CCOC(=O)C1=C(CNC2CCCCC2)NC(=O)NC1c1cc(C)ccc1C` (configuration not stated), the fluorescence intensity was 4280. The value for `COc1ccc(NC(=O)C2Cc3c(-c4ccc(Cl)cc4)ccnc3O2)cc1` (configuration not stated) was 3760.

In the case of `O=C(CSCc1ccccc1)Nc1ccccc1`, the fluorescence intensity was 3440. For the compound `Cc1ccc(C(=O)c2c(NC(=O)c3ccccc3)sc(C)c2C)cc1`, the fluorescence intensity was 24600 (active). With `Cc1sc2ccccc2c1CNC[C@H]1O[C@@H](n2ccc(=O)[nH]c2=O)[C@H](O)[C@@H]1O`, the fluorescence intensity was 6010. As for `CC1(C)CC(=O)C2=C(C1)N=C1SCCC(=O)N1C2c1ccc(C(F)(F)F)cc1` (configuration not stated), the figure is 22500 (active); as for `O=C(NC1CCCCCCC1)c1cccs1`, 3700; as for `Fc1ccc(-c2ccc(-c3nn4c(-c5ccco5)nnc4s3)o2)cc1`, 3990.

In the case of `O=C(/C=C/NCc1ccc(F)cc1)c1ccccc1`, the fluorescence intensity was 2490. In the case of `CC(=O)Nc1ccccc1C(=O)OCC(=O)c1cccc2ccccc12`, the fluorescence intensity was 4440. As for `CS(=O)(=O)/C(C#N)=C/c1cccn1S(=O)(=O)c1ccc([N+](=O)[O-])cc1`, the figure is 5100; as for `CC1(C(=O)NCc2ccco2)Cc2c(-c3ccc4c(c3)OCO4)ccnc2O1` (configuration not stated), 4110; as for `Cn1c(=O)c2c(nc(N3CCCCCC3)n2CC(O)COc2ccc(Cl)cc2)n(C)c1=O` (configuration not stated), 21800 (active). In the case of `CC(C)(O)C#Cc1ncc(C(F)(F)F)cc1Cl`, the fluorescence intensity is 4380. The value for `Cc1cccc(NC(=S)N2CCC(O)CC2)c1C` was 4400. As to `CCOC(=O)C1(S(=O)(=O)c2ccccc2)CCN(Cc2ccccc2)CC1`, the fluorescence intensity is 25000 (active).

With `CC(NC(=O)c1ccco1)C(=O)Nc1nc(-c2ccccn2)cs1` (configuration not stated), the fluorescence intensity was 20700 (active). The value for `COc1ncnc2c1N=C1CC(C)(C)CC(N)=C1S2` was 10000; that for `Cc1cccc(Nc2ccccc2C(=O)NCc2ccco2)c1C` was 3190; that for `Cc1ccc(S(=O)(=O)Nc2ccc3ncccc3c2)cc1` was 22700 (active). As for `CC(=O)c1ccc(N2CCN(S(=O)(=O)c3ccc4c(c3)CC(=O)N4C)CC2)cc1`, the figure is 4560; as for `Cc1ccc(F)c(S(=O)(=O)NC(=O)C2(C)CCN2C(=O)c2ccco2)c1` (configuration not stated), 3860; as for `CCCOc1ccc(F)cc1-c1cc(C(=O)Nc2ccc(F)cc2)[nH]n1`, 3520. For `Cc1cccc(N2CCN(C(=O)/C=C/c3ccco3)CC2)c1C`, the fluorescence intensity was 2640. Take `CS(=O)(=O)c1ccc2c(c1)SC1=NC(=O)/C(=C/c3ccco3)C(=N)N12`: the fluorescence intensity was 20000 (active). For the compound `COc1ccc(NC(=O)COC(=O)c2n[nH]c3ccccc23)c(OC)c1`, the fluorescence intensity was 5180. As to `CCCCN(C1CCS(=O)(=O)C1)S(=O)(=O)c1ccc(C(C)C)cc1` (configuration not stated), the fluorescence intensity was 5460. The value for `O=c1cc(CN2CCCCCCC2)c2c(ccc3ccccc32)o1` was 5650; that for `Cc1nc2ccc(NC(=O)C(F)(F)F)cc2o1` was 21700 (active); that for `CCOC(=O)c1cnc(SCC(=O)NCc2ccco2)nc1N` was 9800. As to `Cc1ccc(CNC(=O)C2CCN(S(=O)(=O)c3ccc4nc5c(c(C(=O)O)c4c3)CC(C)CC5)CC2)cc1` (configuration not stated), the fluorescence intensity is 5690. As for `CCOc1ncccc1C(=O)OCC(=O)N1c2ccccc2CC1C` (configuration not stated), the figure is 3090; as for `O=c1c2ccccc2oc2nc3n(c(=O)c12)CCCS3`, 10300; as for `CN(C)C(CNC(=O)CCCOc1ccccc1)c1ccco1` (configuration not stated), 22900 (active). On to `Nc1ncnc2c1ncn2[C@@H]1O[C@H](C(=O)N2CCSC2)[C@@H](O)[C@H]1O`, for which the fluorescence intensity was 5590. As for `CCNC(=S)Nc1ccc2c(c1)c(=O)n(C)n2Cc1ccc(Cl)cc1`, the fluorescence intensity is 3690. As for `Cc1cc(/C=C2/NC(=O)NC2=O)c(C)n1-c1cccnc1`, the figure is 8090; as for `O=C(CSc1ccc(/C=N/NC(=O)c2cccc(F)c2)o1)Nc1ccccc1`, 8800; as for `CCOC(=O)C1CCN(C(=O)Cc2c(C(=O)O)[nH]c3ccccc23)CC1`, 24500 (active). Take `Cc1cc(Br)cn2c(Cc3ccsc3)c(-c3ccc(C#N)cc3)nc12`: the fluorescence intensity was 4980. The value for `O=c1oc2ccccc2c(=O)c2ccccc12` was 3730. Regarding `CCOC(=O)c1ccc(NC(=O)c2ccc(NC(=O)C3CCCO3)cc2)cc1` (configuration not stated), the fluorescence intensity is 3420. The value for `Cc1occc1C(=O)N/N=C/c1ccc(-c2cccc([N+](=O)[O-])c2)o1` was 6020. The value for `COC(=O)c1nc(NC(=O)c2ccccc2)n[nH]1` was 19900 (active); that for `CCCS(=O)(=O)Nc1c(C(=O)O)[nH]c2ccccc12` was 10100; that for `Cc1nn(CC2CC2)c(=O)n1N(C)c1ncc(C(F)(F)F)cc1Cl` was 4280. As for `COC(=O)[C@]12CCCCC=C1N(Cc1ccco1)C(=O)[C@H](CC(=O)NCC1CCCCC1)C2`, the figure is 4680; as for `COc1ccc(CNC(=O)C2CCCC2)cc1`, 5540. Turning to `O=C1c2ccccc2C(=O)N1c1ccccc1S(=O)C(F)(F)F` (configuration not stated), the fluorescence intensity was 2440.

For the compound `O=C(CN1CCOCC1)Nc1c(-c2ccccc2)c2cc(Br)ccc2[nH]c1=O`, the fluorescence intensity was 21300 (active). As for `CC(=NCc1ccc2c(c1)OCO2)c1c(O)[nH]c(=O)[nH]c1=O`, the fluorescence intensity was 4690.

For `Cc1cccc(/C(N)=N/OC(=O)c2ccccc2Cl)c1`, the fluorescence intensity is 2520. The value for `O=C(c1ccc(F)cc1)N1CCCC(c2nc(-c3cccs3)no2)C1` (configuration not stated) was 4320. The value for `O=c1c([N+](=O)[O-])cccn1Cc1ccc(F)cc1Cl` was 4380. The value for `CN(Cc1ccccc1)C(=O)C(=O)c1cn(CC(=O)N2CCCC2)c2ccccc12` was 5870; that for `CCc1ccc(NC(=O)C(=O)NNC(=O)c2cccs2)cc1` was 5780; that for `COc1cc(CNc2ncnc3c2ncn3[C@H]2CN(Cc3cccs3)C[C@@H](CO)O2)cc(OC)c1OC` was 2940. `COc1ccc(C)cc1NC(=O)CSc1ccc(Cl)cc1`: the fluorescence intensity is 2540. The value for `Cc1ccc(C)c(C(O)c2ncc(-c3cccc4ccccc34)[nH]2)c1` (configuration not stated) was 3640.

On to `Cc1ccc(CNC(=O)c2ccccc2CCc2ccccc2)cc1`, for which the fluorescence intensity was 13000. Regarding `CCOC(=O)c1cc(-c2nnc(-c3cc(OC)c(OC)c(OC)c3)o2)c(C)nc1C`, the fluorescence intensity is 3800. Consider `C/C(=N/NC(=O)c1ccn(C)n1)c1ccncc1`, for which the fluorescence intensity is 4250. As for `CCN(Cc1cc2cc(C)ccc2[nH]c1=O)S(=O)(=O)c1ccccc1`, the fluorescence intensity is 16600 (active). The value for `OC[C@H]1O[C@@H](c2nc(-c3nc(-c4ccc(F)cc4)no3)cs2)[C@H](O)[C@@H](O)[C@H]1O` was 4000.
